# A selection: hits, their analogues and other compounds. The true share with any hit is near 1.6%.
# RAD54 inh = inhibitors of human RAD54 branch migration; Q92698; RAD54 Holliday junction branch migration, FAM/BHQ fluorescence; inhibition, % at 10.4 µM; hit rate 0.14% among 360,000;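 active means mean normalized replicate activity at least 40 and at least half of replicates scoring 40 or more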;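 further: 0% = median of neutral control wells and 100% = median of positive control wells; inhibitors cause a drop in the FAM fluorescence signal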
# Target sequence (Q92698 whole entry, looked up): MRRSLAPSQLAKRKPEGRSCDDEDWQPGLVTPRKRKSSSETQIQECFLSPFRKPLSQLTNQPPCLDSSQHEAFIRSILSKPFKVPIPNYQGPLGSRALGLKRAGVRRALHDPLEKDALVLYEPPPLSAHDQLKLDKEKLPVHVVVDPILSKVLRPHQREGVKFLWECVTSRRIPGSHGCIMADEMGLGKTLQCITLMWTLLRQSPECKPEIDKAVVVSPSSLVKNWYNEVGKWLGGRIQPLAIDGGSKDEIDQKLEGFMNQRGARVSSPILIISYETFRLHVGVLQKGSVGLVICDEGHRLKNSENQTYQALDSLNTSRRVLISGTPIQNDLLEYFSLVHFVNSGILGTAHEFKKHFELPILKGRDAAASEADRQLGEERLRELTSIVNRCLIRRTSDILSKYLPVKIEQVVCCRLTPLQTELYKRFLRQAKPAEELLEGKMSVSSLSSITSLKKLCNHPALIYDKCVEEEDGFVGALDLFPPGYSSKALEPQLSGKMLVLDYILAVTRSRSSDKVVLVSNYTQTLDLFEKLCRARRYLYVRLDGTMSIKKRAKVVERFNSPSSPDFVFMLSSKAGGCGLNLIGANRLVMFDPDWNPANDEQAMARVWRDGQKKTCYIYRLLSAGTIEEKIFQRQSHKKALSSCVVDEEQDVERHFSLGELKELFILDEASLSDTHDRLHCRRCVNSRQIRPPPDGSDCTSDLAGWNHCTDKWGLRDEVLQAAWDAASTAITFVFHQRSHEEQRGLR
# Vif inh = inhibitors of HIV Vif | HEK293T cells, Vif self-association by quenched fluorescence, imaging, 24 h | inhibition, % at 7.49 µM | hit rate 0.35% among 340,000; in the data active means inhibition above about 50%, passing the limit was not always enough
# ABCB6 inh 2 = human ABCB6 transporter inhibition. Q9NP58. K562-ABCB6 porphyrin accumulation, flow cytometry, 1 h; hits give low values. fluorescence ratio to DMSO, % at 10 µM. hit rate 0.19% among 360,000. AID 602162;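 active means fluorescence ratio to DMSO below 75%, the collection mean minus 3 SD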;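 further: signal is porphyrin accumulated inside mitochondria; 100% equals median channel fluorescence of DMSO control wells; lower ratio means ABCB6 inhibition with less porphyrin fluorescence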
# Myeloid diff 2 = promotes myeloid progenitor differentiation. ER-HoxA9 myeloid progenitors, lysozyme-GFP differentiation, flow cytometry. calls only at 10 µM. hit rate 1% among 360,000. AID 624256;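 active means normalized GFP-positive differentiation at or above the plate's own cutoff, the solvent-only control mean plus 3 SD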;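 further: cells exposed to compound for four days before flow analysis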
# N-glyco inh = blocks N-linked glycosylation in D54 reporter cells. hit rate 0.23% among 360,000. AID 588692. reporter increase, % at 12.5 µM. D54 ERlucT glycosylation luciferase reporter, 24 h; percent of 100 nM tunicamycin response;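 active means mean luciferase reporter signal, scaled so untreated is 0 and the glycosylation-blocking control 100, at or above a set limit in every replicate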;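 further: luciferase carries N-glycosylation sites so blocking glycosylation raises the light; 0% = median of neutral control wells and 100% = median of 100 nM tunicamycin wells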
# Myeloid diff CP1 = myeloid differentiation induction | shares compounds with Myeloid diff 2 | ER-HoxA9 myeloid progenitors, GFP/Mac1 double-positive flow | calls only | hit rate 2% among 2,300 | AID 651706;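 active means share of green or green-and-red cells above 9 and 9% in run 1 or 4 and 3% in run 2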
# GFP autofluor = compound fluorescence in myeloid differentiation counter-screen; AID 651707; shares compounds with Myeloid diff 2; ER-HoxA9 myeloid progenitors, no estrogen, GFP autofluorescence flow cytometry; vehicle wells 0%, positive control 100%; fluorescence response, % (test concentration not listed); hit rate 7.4% among 2,300;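 active means over 5% cells positive for green fluorescent reporter, or over 2% positive for both it and APC stain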;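 further: range taken on the double positive population between DMSO and positive control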
# * marks the source's active call; other numbers are inactive results; i = inactive; . = not tested or not shown; + = active, no number.
SMILES,RAD54 inh,Vif inh,ABCB6 inh 2,Myeloid diff 2,N-glyco inh,Myeloid diff CP1,GFP autofluor
CC(C)CCn1c(=O)c(C(=O)Nc2ccccc2S(N)(=O)=O)c(O)c2ccccc21,2,9,100,i,2,i,8.6*
CCOC(=O)c1c(NC(=O)c2c(N)n(CCCOC)c3nc4ccccc4nc23)sc2c1CCCC2,-1,-8,96,i,3,i,2
Cn1ccnc1P(=S)(c1nccn1C)c1nccn1C,-2,-1,103,+,2,i,0
CCOC(=O)[C@]12Cc3ccccc3[C@H]1N(CCC(=O)OC)C(=O)c1ccccc12,.,.,103,+,.,i,0
CCC(=O)N1[C@@H]2c3ccc(-c4cccc(F)c4)c(=O)n3C[C@H]1[C@H](CO)[C@H]2C(=O)OC,-12,.,.,.,.,.,.
COc1ccc(CN2CCN(C(=O)Cc3ccccc3)CC2)c(OC)c1,.,1,79,i,0,.,.
CCCN1[C@@H]2c3ccc(-c4ccc(OC)cc4)c(=O)n3C[C@H]1[C@H](CO)[C@H]2C(=O)OC,10,.,.,.,.,.,.
CCOC(=O)[C@]12Cc3ccccc3[C@H]1N(Cc1ccccc1)C(=O)c1ccccc12,-6,4,99,i,-5,.,.
O=C(Cc1cc(=O)oc2cc(O)ccc12)NN=Cc1ccc(N(CCCl)CCCl)cc1,4,3,101,i,2,i,0
COC(=O)[C@H]1[C@H](CO)[C@H]2Cn3c(ccc(/C=C/c4ccccc4)c3=O)[C@@H]1N2C(=O)C1CCC1,-4,.,.,.,.,.,.
Cc1ncc(C(=O)O)n1C(C)c1ccccc1 (centres undefined),2,-7,101,i,1,.,.
Cc1cc(C)cc(N2C(=O)NC(=O)/C(=C\c3cccn3-c3ccc(Cl)cc3)C2=O)c1,-6,-10,99,i,3,i,0
COc1ccc(/C=C2/C(=O)N(Cc3ccco3)C(=O)N(C(C)C)C2=O)cc1,.,.,99,i,0,.,.
O=c1[nH]c(=O)n(-c2ccccc2)c(O)c1/C=C/C=Nc1ccccc1,.,-9,115,i,0,.,.
CCCCn1c(=O)c(C(=O)Nc2ccccc2C)c(O)c2ccccc21,-3,-1,96,i,-1,.,.
Cc1cc(C)cc(N2C(=O)NC(=O)/C(=C\c3cccn3-c3ccccc3)C2=O)c1,.,-7,90,i,11,.,.
COC(=O)[C@H]1[C@H](CO)[C@H]2Cn3c(cccc3=O)[C@@H]1N2C(=O)C1CC1,-8,.,.,.,.,.,.
COc1ccc(OC(=O)N(C)C[C@@H]2OCc3cnnn3CCCC(=O)N([C@@H](C)CO)C[C@@H]2C)cc1,-13,11,102,i,0,i,0
CCC(C)C1N=C(c2ccccc2)c2cc(Cl)ccc2N(CC(=O)NCc2ccco2)C1=O (centres undefined),3,-12,101,i,1,.,.
O=C(Cc1cccnc1)N1CCCCN2[C@@H](CO)[C@@H](c3ccc(/C=C/c4ccccc4)cc3)[C@@H]2C1,-2,.,.,.,.,.,.
O=C1NC(=O)N(CCC2=CCCCC2)C(=O)/C1=C\c1cccs1,.,2,103,i,13,i,1
CCOC(=O)c1nc2ccccc2c(=O)n1-c1ccc(C)cc1,8,9,98,i,1,.,.
CCCNC(=O)c1c(N)n(CC2CCCO2)c2nc3ccccc3nc12 (centres undefined),.,-7,100,i,8,.,.
Cc1cccc(OCCn2cccc2/C=C2/C(=O)NC(=O)N(Cc3ccco3)C2=O)c1,-7,9,97,i,3,.,.
OC(c1ccccc1)(c1ccccc1)c1ccncc1,.,-2,i,+,-2,i,1
SMILES,RAD54 inh,Vif inh,ABCB6 inh 2,Myeloid diff 2,N-glyco inh,Myeloid diff CP1,GFP autofluor
CCOC(=O)C1CCCN(c2ccc([N+](=O)[O-])c3nonc23)C1 (centres undefined),.,11,115,+,2,i,58*
O=c1[nH]c2ccccc2n1C1CCN(Cc2ccc(-c3nc4ccc(F)cc4nc3-c3ccccc3)cc2)CC1,.,.,91,+,.,i,1
COc1ccc(CN2CCN(Cc3ccccc3)CC2)c(OC)c1,-12,-8,95,i,1,i,0
CCOC(=O)c1cccc([P+](=O)O)c1,-20,11,97,i,5,.,.
COc1ccc(-n2c(O)c(/C=C/C=Nc3ccccc3)c(=O)[nH]c2=O)cc1,.,18,107,i,-1,i,97*
O=C(NCC(c1cccnc1)N1CCN(c2ccc(F)cc2)CC1)Oc1ccccc1 (centres undefined),-1,-3,86,i,1,i,2
CCCCCn1c(=O)c(C(=O)Nc2ccccc2Cl)c(O)c2ccccc21,-9,-2,98,+,0,i,0
COc1cccc(-c2ccc([C@@H]3[C@H]4CN(C(=O)Cc5ccncc5)CCCCN4[C@H]3CO)cc2)c1,-14,.,.,.,.,.,.
COC(=O)[C@H]1[C@H](CO)[C@H]2Cn3c(cccc3=O)[C@@H]1N2Cc1nccs1,-6,.,.,.,.,.,.
O=C1NC(=O)N(Cc2ccccc2)C(=O)/C1=C/C=C/c1ccco1,.,13,101,i,32*,i,0
COC(=O)C[C@@H]1CC[C@H]2NC[C@@H](O)COC[C@@H]2O1,-5,.,.,.,.,.,.
COC(=O)[C@@H]1[C@@H](CO)[C@@H]2Cn3c(ccc(C4=CCCC4)c3=O)[C@H]1N2Cc1ccccn1,0,.,.,.,.,.,.
COC(=O)[C@@H]1[C@@H](CO)[C@@H]2Cn3c(ccc(-c4cccc(F)c4)c3=O)[C@H]1N2C(=O)CC1CC1,0,.,.,.,.,.,.
O=C(CCC(=O)N1CC2C[C@@H](C1)Cn1c2cccc1=O)NCCc1ccccc1F,-2,18,105,i,2,i,0
CCCCn1c(N)c(C(=O)OCC2CCCO2)c2nc3ccccc3nc21 (centres undefined),11,.,98,i,11,.,.
Cc1ccc(-n2c(O)c(/C=C/C=Nc3ccccc3)c(=O)[nH]c2=O)cc1,.,7,113,i,-3,i,5
O=c1[nH]c(=O)n(C2CCCCC2)c(O)c1/C=C/C=Nc1ccccc1,.,10,108,+,5,i,7.5*
Cc1ccccc1C1=NCC(=O)N(CC(=O)NCc2ccco2)c2sc3c(c21)CCCC3,5,16,96,i,-4,i,0
CCCCCN1C(=O)c2ccccc2[C@@]2(C(=O)OCC)Cc3cc(OC)ccc3[C@@H]12,.,.,98,+,.,i,0
O=C(/C=C/c1ccccc1)c1c(O)n(CCc2ccccc2)c(=O)[nH]c1=O,.,2,101,+,5,i,0

# Bioassay records from PubChem.
